Targets with a hit are over-represented here; the source holds about 6,500 in all. About 2% of all pairs of compound and target were hits. A number with no mark means an inactive call.
Compound: COC(=O)C#Cc1ccccc1 [methyl 3-phenylpropiolate]
Test: log2 ratio of iodoacetamide-alkyne labeling of the cysteine site, DMSO over compound (competition); higher = stronger covalent engagement of the cysteine by the compound, active = 1 or more
Conditions: 500 µM; treatment time 1 h; system: HEK293T cell lysate
Outline: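 Reporter intensities give each cysteine's log2 competition ratio as the mean of control channels over the mean of compound channels. The samples were HEK293T lysate (2 mg/mL) given vehicle or electrophile (500 µM, 1 h, ambient temperature), then iodoacetamide alkyne (1 h), followed by click coupling to sCIP-TMT reagents, pooling, trypsin digestion overnight at 37 °C, streptavidin enrichment, acid elution, Orbitrap Eclipse LC-MS/MS with FAIMS and FragPipe quantification. Duplicate channels and three replicates were run, and cysteines quantified in only one replicate were discarded.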

Sequence of UniProt Q16134 (Q16134 whole entry, looked up): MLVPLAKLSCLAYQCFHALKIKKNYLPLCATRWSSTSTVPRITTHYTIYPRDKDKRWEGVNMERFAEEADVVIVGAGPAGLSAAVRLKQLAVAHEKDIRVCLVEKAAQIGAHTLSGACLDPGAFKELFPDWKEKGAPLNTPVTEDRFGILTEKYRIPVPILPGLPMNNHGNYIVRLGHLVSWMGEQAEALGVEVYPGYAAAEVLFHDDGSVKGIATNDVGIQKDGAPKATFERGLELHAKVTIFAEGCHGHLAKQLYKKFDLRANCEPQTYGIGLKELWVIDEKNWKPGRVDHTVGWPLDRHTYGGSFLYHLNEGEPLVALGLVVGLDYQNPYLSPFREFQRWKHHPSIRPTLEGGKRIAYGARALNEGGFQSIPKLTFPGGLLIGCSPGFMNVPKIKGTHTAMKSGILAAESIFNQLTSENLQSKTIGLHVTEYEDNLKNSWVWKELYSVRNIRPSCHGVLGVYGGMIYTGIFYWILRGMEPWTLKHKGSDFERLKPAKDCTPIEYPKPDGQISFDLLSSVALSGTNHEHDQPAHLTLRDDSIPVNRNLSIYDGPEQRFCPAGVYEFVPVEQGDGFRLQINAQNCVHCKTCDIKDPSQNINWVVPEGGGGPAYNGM
Sequence of UniProt Q12834 (Q12834 whole entry): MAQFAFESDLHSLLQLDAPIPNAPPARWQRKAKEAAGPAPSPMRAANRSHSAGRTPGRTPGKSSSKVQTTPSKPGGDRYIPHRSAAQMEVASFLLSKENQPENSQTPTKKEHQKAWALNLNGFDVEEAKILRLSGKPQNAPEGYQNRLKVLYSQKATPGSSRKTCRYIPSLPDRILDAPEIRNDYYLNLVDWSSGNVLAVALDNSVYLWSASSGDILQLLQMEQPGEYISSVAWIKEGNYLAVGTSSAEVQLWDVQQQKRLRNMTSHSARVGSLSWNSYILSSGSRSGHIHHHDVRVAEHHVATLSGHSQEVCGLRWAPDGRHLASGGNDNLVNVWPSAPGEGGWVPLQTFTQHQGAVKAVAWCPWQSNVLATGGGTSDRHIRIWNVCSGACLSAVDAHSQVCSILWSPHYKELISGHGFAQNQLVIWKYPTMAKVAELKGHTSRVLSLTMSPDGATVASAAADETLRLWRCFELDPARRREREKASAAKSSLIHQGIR
Sequence of UniProt Q13057 (Q13057 whole entry, looked up): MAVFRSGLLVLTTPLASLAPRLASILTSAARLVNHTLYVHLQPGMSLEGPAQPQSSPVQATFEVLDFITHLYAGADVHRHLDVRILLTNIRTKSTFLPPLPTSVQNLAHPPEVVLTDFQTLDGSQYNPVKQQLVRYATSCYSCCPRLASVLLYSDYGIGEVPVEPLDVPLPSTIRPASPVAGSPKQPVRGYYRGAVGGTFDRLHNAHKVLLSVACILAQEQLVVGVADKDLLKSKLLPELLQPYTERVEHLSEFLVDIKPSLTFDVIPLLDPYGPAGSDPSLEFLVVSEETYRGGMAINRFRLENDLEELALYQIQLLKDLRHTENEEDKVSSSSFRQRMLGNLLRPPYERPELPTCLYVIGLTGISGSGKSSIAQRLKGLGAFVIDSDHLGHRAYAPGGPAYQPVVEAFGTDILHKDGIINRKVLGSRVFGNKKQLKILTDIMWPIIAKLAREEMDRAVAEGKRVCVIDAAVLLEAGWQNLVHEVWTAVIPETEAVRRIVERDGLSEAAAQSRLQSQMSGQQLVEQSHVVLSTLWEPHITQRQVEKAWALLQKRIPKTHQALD
Sequence of UniProt Q06210 (Q06210 whole entry, looked up): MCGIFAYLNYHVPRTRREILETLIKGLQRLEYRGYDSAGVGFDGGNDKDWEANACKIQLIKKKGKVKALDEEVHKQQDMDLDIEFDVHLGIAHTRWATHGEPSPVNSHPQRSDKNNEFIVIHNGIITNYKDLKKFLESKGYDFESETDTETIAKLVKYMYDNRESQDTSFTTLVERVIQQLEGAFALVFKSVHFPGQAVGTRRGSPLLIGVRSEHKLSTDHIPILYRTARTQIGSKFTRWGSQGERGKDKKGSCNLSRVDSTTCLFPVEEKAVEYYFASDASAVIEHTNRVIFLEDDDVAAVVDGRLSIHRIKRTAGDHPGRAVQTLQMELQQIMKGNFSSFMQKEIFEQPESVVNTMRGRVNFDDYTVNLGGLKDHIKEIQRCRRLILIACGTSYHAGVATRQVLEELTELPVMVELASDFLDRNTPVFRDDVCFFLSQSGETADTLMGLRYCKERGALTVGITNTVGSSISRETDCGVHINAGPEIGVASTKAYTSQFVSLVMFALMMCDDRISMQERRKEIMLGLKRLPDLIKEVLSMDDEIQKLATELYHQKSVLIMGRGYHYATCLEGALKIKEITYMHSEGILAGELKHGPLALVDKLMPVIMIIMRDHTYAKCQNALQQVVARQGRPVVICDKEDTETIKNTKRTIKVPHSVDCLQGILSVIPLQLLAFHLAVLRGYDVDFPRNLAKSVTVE
Sequence of UniProt Q17RS7 (Q17RS7 whole entry, looked up): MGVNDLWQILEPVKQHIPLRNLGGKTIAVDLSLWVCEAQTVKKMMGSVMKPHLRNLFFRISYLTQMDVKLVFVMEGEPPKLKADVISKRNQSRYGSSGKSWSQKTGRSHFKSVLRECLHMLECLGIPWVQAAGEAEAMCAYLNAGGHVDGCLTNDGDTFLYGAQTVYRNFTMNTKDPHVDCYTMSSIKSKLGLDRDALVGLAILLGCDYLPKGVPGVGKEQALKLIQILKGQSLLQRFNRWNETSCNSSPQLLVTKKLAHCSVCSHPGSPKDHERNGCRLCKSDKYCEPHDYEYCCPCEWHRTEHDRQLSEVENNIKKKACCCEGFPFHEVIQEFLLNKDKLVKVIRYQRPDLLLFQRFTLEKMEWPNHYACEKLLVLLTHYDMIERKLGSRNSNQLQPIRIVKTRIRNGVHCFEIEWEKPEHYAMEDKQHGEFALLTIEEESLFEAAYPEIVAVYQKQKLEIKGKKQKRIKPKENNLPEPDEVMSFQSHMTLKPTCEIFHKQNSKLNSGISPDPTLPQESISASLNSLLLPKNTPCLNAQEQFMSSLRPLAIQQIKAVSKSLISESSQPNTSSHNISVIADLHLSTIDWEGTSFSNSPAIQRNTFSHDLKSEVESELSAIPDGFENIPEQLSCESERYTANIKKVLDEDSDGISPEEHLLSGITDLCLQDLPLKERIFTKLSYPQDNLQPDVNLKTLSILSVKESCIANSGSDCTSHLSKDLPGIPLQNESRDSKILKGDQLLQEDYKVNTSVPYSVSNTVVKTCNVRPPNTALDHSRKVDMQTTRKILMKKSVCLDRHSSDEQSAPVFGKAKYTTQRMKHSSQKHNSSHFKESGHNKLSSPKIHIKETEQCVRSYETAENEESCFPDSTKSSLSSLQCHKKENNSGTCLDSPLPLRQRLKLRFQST
Sequence of UniProt Q02952 (Q02952 whole entry, looked up): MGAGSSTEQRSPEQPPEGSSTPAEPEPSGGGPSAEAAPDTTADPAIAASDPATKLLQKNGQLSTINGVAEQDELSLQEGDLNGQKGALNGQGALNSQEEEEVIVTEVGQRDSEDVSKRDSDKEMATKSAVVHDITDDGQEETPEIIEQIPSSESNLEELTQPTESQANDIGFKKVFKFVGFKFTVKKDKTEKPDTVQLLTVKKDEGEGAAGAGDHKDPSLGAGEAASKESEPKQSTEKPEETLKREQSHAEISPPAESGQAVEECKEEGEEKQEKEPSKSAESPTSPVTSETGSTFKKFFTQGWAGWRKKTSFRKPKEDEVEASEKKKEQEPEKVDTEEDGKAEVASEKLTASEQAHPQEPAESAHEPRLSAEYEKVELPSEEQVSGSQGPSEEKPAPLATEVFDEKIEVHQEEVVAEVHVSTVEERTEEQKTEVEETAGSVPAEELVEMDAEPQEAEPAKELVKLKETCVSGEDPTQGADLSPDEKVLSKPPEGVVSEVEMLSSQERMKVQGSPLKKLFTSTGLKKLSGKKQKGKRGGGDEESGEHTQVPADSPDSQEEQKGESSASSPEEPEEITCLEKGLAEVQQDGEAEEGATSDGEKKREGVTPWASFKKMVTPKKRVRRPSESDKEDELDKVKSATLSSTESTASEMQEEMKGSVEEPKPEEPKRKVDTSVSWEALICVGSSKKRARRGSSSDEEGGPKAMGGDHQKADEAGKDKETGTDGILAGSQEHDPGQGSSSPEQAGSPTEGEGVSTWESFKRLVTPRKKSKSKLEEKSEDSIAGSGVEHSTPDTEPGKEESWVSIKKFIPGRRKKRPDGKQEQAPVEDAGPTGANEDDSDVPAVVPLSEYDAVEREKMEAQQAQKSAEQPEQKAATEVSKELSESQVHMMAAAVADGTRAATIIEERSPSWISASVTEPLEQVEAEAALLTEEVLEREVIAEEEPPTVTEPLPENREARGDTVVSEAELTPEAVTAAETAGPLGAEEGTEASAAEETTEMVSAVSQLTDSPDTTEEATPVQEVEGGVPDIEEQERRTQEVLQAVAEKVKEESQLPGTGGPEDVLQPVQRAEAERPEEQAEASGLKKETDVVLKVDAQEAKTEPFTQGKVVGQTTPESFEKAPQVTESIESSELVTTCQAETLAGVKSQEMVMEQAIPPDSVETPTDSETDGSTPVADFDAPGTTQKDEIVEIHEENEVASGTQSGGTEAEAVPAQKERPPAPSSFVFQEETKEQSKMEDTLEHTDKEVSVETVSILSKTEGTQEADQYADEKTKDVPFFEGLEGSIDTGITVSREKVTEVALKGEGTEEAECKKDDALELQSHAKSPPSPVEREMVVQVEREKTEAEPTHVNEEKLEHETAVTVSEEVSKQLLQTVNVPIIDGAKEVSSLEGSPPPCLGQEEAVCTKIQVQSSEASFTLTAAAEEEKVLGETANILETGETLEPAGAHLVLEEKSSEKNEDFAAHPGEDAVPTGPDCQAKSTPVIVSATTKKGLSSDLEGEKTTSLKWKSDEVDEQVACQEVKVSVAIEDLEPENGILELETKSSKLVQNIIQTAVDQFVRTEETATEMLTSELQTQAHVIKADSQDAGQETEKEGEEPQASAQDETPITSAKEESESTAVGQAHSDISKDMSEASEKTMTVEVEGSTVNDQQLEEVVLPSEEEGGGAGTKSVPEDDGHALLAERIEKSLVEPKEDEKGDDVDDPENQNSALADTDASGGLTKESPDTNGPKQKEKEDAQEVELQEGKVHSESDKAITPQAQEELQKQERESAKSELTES

Row | Target | log2 ratio of iodoacetamide-alkyne labeling
1 | MORC3 C619 (UniProt Q14149) | 0.279
2 | UBE2V1 C144 (UniProt Q13404) | 0.136
3 | TBL3 C696 (UniProt Q12788) | 0.373
4 | PDCD11 C151 (UniProt Q14690) | 0.508
5 | GEN1 C668 (UniProt Q17RS7) | 0.0186
6 | UniProt P61163_C222 | 0.293
7 | UniProt P60891_C41 | -0.0365
8 | AP1B1 C129 (UniProt Q10567) | 0.414
9 | SAFB C404 (UniProt Q15424) | 1.14 (active)
10 | UniProt Q00341_C948 | 0.167
11 | MIA3 C1513 (UniProt Q5JRA6) | 0.31
12 | UniProt P62834_C141 | 0.00921
13 | GEMIN4 C382 (UniProt P57678) | 0.0965
14 | PPA1 C274 (UniProt Q15181) | 0.425
15 | COASY C140 (UniProt Q13057) | 1.16 (active)
16 | UniProt P84103_C6 | 0.422
17 | UniProt Q15042_C335 | 0.153
18 | ETFDH C561 (UniProt Q16134) | 0.595

Row | Target | log2 ratio of iodoacetamide-alkyne labeling
19 | NUMA1 C658 (UniProt Q14980) | -0.0504
20 | UniProt P55072_C209 | 0.132
21 | UniProt P78527_C4061 | 0.465
22 | ACOX1 C199 (UniProt Q15067) | 0.0457
23 | BPTF C1357 (UniProt Q12830) | 0.53
24 | DYNC1H1 C3147 (UniProt Q14204) | 0.433
25 | MTA1 C229 (UniProt Q13330) | 0.124
26 | SF3A3 C103 (UniProt Q12874) | 0.188
27 | GFPT1 C55 (UniProt Q06210) | 0.387
28 | CDC20 C364 (UniProt Q12834) | 1.22 (active)
29 | DYNC1H1 C1977 (UniProt Q14204) | 0.124
30 | UniProt Q12905_C271 | 0.137
31 | AKAP13 C683 (UniProt Q12802) | 0.255
32 | AKAP12 C1407 (UniProt Q02952) | 1.16 (active)
33 | DYNC1H1 C4216 (UniProt Q14204) | 0.162
34 | RRP12 C261 (UniProt Q5JTH9) | 0.53
35 | UniProt Q5H9R7_C467 | 0.103
36 | MTA1 C512 (UniProt Q13330) | 0.481

Reference: the supplement of paper PMC11006884
